# BoNT-F LC inh: inhibitors of Botulinum neurotoxin F light chain protease. inhibition, % at 10 µM. hit rate 0.22% among 360,000. Multiplex microsphere protease cleavage assay, flow cytometry; in the data active = inhibition above about 35%, passing the limit was not always enough; inconclusive = no clear call, values can overlap the other calls; note: plate controls were buffer without enzyme for full effect and enzyme alone for no effect
# Anthrax LF inh2: anthrax lethal factor protease inhibition | multiplex microsphere protease cleavage assay, LF | inhibition, % at 10 µM | hit rate 0.12% among 360,000; note: plate controls were buffer without enzyme for full effect and enzyme alone for no effect
# Autofluor counter: compound fluorescence in toxin protease inhibitor counterscreen | compound autofluorescence counterscreen, microsphere flow cytometry; hits give high values | fluorescence intensity (no concentration beside the values) | hit rate 3.1% among 360,000 | AID 624483; in the data active = fluorescence intensity above about 16000; inconclusive = no clear call, values can overlap the other calls
# BoNT A protease: BoNT A light chain protease inhibition. multiplex microsphere protease substrate cleavage, flow cytometry. inhibition, % at 10 µM. hit rate 0.17% among 360,000. AID 588499; note: plate controls were buffer without enzyme for full effect and enzyme alone for no effect
# BH1578 lux ind: quorum light induction in luxS cqsA deficient V. cholerae. V. cholerae BH1578 lux reporter, luminescence, 6 h. activation, % at 18.7 µM. hit rate 0.16% among 350,000; in the data active = activation mostly above about 9.7%, no sharp cut-off; inconclusive = no clear call, values can overlap the other calls; inactive = mostly below about 3.7%
# BoNT-A LC CP1: inhibitors of Botulinum neurotoxin A light chain protease. multiplex microsphere protease assay, flow cytometry. AID 602139. inhibition, % at 10 µM. shares compounds with BoNT-F LC inh. hit rate 3% among 720; in the data active = inhibition above about 32%
# BoNTF LC inh 1: inhibitors of Botulinum neurotoxin F light chain protease. 720 tested, under 10 active. inhibition, % at 10 µM. multiplex microsphere protease cleavage assay, flow cytometry. AID 602140. shares compounds with BoNT-F LC inh; call rule not given here
# LF protease CP1: Bacillus anthracis lethal factor protease inhibition. shares compounds with BoNT-F LC inh. multiplex microsphere protease cleavage assay, LF. inhibition, % at 10 µM. 720 tested, under 10 active. AID 602142; call rule not given here
# Numbers without * were called inactive; i = inactive; ? = inconclusive; / = no result shown; + = active, no number. Only some compounds are listed: those with a hit (about 3.5% of all), similar ones and a draw of the others. Cut-off read from the data, not from the text of the source, unless noted: active = inhibition above about 30%; inconclusive = no clear call, values can overlap the other calls; inactive = below that.
SMILES,BoNT-F LC inh,Anthrax LF inh2,Autofluor counter,BoNT A protease,BH1578 lux ind,BoNT-A LC CP1,BoNTF LC inh 1,LF protease CP1
Cc1cc(NC(=O)CCN2C(=O)C3C4CCC(C4)C3C2=O)cc(C)c1Br (stereo not drawn),-5,1,2612,1,5,/,/,/
Cc1sc(NC(=O)c2ccco2)c(CN2CCCCC2)c1C,-5,9,9701,-1,i,/,/,/
COc1ccc(OCc2cc(C(=O)NCc3nc(C)cs3)no2)c(Cl)c1,3,1,6100,-1,-1,/,/,/
COc1ccc(-c2cc3ccccc3n2CC(O)Cn2nc(C)cc2C)cc1 (stereo not drawn),-38,49*,3026,152*,-1,0,-4,-2
COc1ccc(S(=O)(=O)N2CCSC2C)cc1C (stereo not drawn),44*,20,3569,-2,0,-1,-5,-5
Clc1ccc(Cc2ccc(SCc3ccccc3)nn2)c(Cl)c1,43*,22,?,21,i,0,2,-1
CCCN1CCc2c(sc3nc(SC)n(-c4ccccc4)c(=O)c23)C1,27,11,5541,33*,-1,6,2,5
COc1ccc(-c2ccc(SCC(=O)N3CCOCC3)nn2)cc1OC,7,0,11309,0,0,/,/,/
CCOC(=O)c1sc2cccc(Cl)c2c1N,6,0,4672,1,i,/,/,/
CCOC(=O)c1[nH]c(C)c(C(=O)OCC(=O)Nc2sc3c(c2C#N)CCCCC3)c1C,0,1,4082,0,-1,/,/,/
CCOCCn1c(COc2ccccc2)nc2ccccc21,-3,0,3265,0,i,/,/,/
Nc1c(C(=O)NC2CCCC2)c2nc3ccccc3nc2n1CC1CCCO1 (stereo not drawn),7,14,4737,31*,1,3,-7,1
O=C(Nc1ccc(S(=O)(=O)Nc2ncccn2)cc1)C1CC(=O)N(c2ccc(Cl)cc2)C1 (stereo not drawn),16,7,3508,0,-2,/,/,/
CCC(C)NC(=O)c1cc2cc3ccc(OC)cc3nc2s1 (stereo not drawn),-4,-4,3620,2,-1,1,-2,0
CC(C)(C)c1cc(C(=O)CCN2CCOCC2)cc(C(C)(C)C)c1O,5,18,3215,-3,i,1,-3,-4
Cc1ccc(-c2nc3cc(Br)cnc3nc2-c2ccc(C)cc2)cc1,7,22,4410,46*,-1,24,11,13
Cc1ccc(-c2csc(NC(=O)c3ccccc3F)c2C(=O)O)cc1,35*,20,3981,4,-1,0,-5,-7
CC(C)C(c1nnnn1C1CCCCC1)N1CCCc2ccccc21 (stereo not drawn),-4,0,3352,0,-8,/,/,/
CCOC(=O)Cc1nc2nc(C)cc(C)n2n1,4,4,4604,0,0,/,/,/
COc1ccc2c(c1)CCCN2S(=O)(=O)c1ccc(Cl)cc1,-8,37*,3742,1,0,0,-11,-3
Cc1cc(C)n(-c2nc3ccccc3nc2N2CCN(S(=O)(=O)c3ccc4ccccc4c3)CC2)n1,20,25,9467,34*,0,12,-3,6
COc1ccc(S(=O)(=O)N(C)C)cc1NC(=O)CCNC(=O)c1ccco1,41*,6,3795,0,2,0,-3,2
CC1(C)Cc2c(C#N)c(SCC(=O)c3ccccc3)nc(N3CCOCC3)c2CS1,37*,-3,4781,0,0,-1,-2,-4
COc1cc(NC(=O)c2ccccc2)c(OC)cc1NC(=O)CN1C(=O)NC2(CCCCC2)C1=O,-5,0,3815,1,-3,/,/,/
NS(=O)(=O)c1ccc(CCNC(=O)CNC(=O)c2ccc(Br)o2)cc1,-6,1,3837,0,-11,/,/,/
Cc1ccc2nc3c(cc2c1)c(NC(=O)C(C)(C)C)nn3CC(C)C,15,49*,2974,2,-1,1,2,0
O=C(CC12CC3CC(CC(C3)C1)C2)NCc1ccc(F)cc1,3,-12,3497,-2,i,/,/,/
COCCCNc1oc(-c2cccs2)nc1S(=O)(=O)c1ccc(C)cc1,39*,0,4265,2,i,-2,-4,0

# High-throughput results (PubChem BioAssay)
